PAFAH1B2 FP inh: PAFAH1B2 enzyme inhibitors, primary screen, biochemical, fluorescence polarization, human; Platelet-activating factor acetylhydrolase IB subunit alpha2 (Homo sapiens), P68402; recombinant PAFAH1B2, FP-rhodamine activity probe; inhibition, % at 3.39 µM; hit rate 1.2% among 340,000; AID 492953, 2010;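 active = inhibition above the mean of all tested compounds plus 3 SD, cut at about 24% in these data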;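 also: 0% = enzyme with DMSO and 100% = wells lacking PAFAH1B2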
PAFAH2 FP inh: PAFAH2 enzyme inhibitors, primary screen, biochemical, fluorescence polarization, human; Platelet-activating factor acetylhydrolase 2, cytoplasmic (Homo sapiens), Q99487; recombinant PAFAH2, FP-rhodamine activity probe; inhibition, % at 3.39 µM; hit rate 0.99% among 340,000; AID 492956, 2010;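 active = inhibition above the mean over all tested compounds plus 3 SD, cut at about 30% in these data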;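 also: inhibitors block probe labeling of enzyme so polarization drops; 0% = enzyme with DMSO and 100% = wells lacking PAFAH2 protein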
TCR CD3 inh: inhibitors of human TCR-CD3 interaction, primary screen, biochemical, fluorescence, TAMRA-labeled TCR probe | inhibition, % at 9.4 µM | hit rate 0.37% among 360,000; in the data active = inhibition above about 19%;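 also: recombinant mutant TCR 2C K166C tagged with TAMRA read by polarization; 0% = receptor in buffer alone and 100% = receptor with positive control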
pPAFAH FP inh: pPAFAH enzyme inhibitors, primary screen, biochemical, fluorescence polarization, human; Platelet-activating factor acetylhydrolase (Homo sapiens), Q13093; recombinant pPAFAH, FP-rhodamine probe fluorescence polarization; inhibition, % at 3.39 µM; hit rate 1.5% among 330,000; AID 463082, 2010;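 active = inhibition above the mean inhibition across the screen plus 3 SD, cut at about 25% in these data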;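 also: inhibitors block binding of the rhodamine activity-based probe so polarization drops; 0% = enzyme with DMSO and 100% = wells lacking pPAFAH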
Target sequence (Q13093 whole entry, looked up): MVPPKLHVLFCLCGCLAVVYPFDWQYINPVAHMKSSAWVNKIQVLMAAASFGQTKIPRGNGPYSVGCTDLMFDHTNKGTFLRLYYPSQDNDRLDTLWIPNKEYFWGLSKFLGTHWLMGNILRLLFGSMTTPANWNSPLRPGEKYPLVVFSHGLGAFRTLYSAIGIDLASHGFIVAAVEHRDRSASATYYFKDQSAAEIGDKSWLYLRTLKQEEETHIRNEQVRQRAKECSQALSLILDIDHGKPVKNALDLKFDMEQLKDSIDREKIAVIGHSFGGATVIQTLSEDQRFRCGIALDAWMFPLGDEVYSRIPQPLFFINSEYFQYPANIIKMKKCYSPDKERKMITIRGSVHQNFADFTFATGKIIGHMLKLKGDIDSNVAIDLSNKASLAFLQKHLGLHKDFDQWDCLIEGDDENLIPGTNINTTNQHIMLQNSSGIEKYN
PAFAH1B3 inh: PAFAH1B3 enzyme inhibitors, primary screen, biochemical, fluorescence polarization, human; AID 492972, 2010; hit rate 0.28% among 340,000; recombinant PAFAH1B3, FP-rhodamine probe; Platelet-activating factor acetylhydrolase IB subunit alpha1 (Homo sapiens), Q15102; inhibition, % at 3.39 µM;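 active = inhibition above the screen-wide average of all tested compounds plus 3 SD, cut at about 25% in these data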;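 also: 0% = enzyme with DMSO only and 100% = wells lacking PAFAH1B3 protein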
Target sequence (Q15102 whole entry, looked up): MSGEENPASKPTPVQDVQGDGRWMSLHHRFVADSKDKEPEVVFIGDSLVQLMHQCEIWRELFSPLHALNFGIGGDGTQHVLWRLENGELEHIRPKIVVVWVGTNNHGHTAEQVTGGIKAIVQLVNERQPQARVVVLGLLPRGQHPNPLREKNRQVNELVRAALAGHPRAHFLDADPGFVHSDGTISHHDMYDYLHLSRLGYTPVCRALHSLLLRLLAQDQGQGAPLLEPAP
Numbers without * were called inactive. The list is not random: actives were taken first. Their share in the collection is about 2.7%.

`COC(=O)C1=C(C)N(Cc2ccccc2C(F)(F)F)C(=NCc2ccccc2)NC1c1cccc(C(F)(F)F)c1` (stereo not given) gave TCR CD3 inh 1.
Screening O=C(CSc1nc2ccccc2o1)c1cc2ccccc2oc1=O returned PAFAH1B2 FP inh 4, PAFAH2 FP inh -3, TCR CD3 inh -3, pPAFAH FP inh 26* and PAFAH1B3 inh 7.
For Cc1ccc(S(=O)(=O)N(C)C)cc1NC(=O)COC(=O)CSc1ccccc1 the results were PAFAH1B2 FP inh 18, PAFAH2 FP inh 15, TCR CD3 inh 2, pPAFAH FP inh 28* and PAFAH1B3 inh 6.
For NS(=O)(=O)c1ccc(NC(=O)COC(=O)c2ccc([N+](=O)[O-])s2)cc1 the results were PAFAH1B2 FP inh 12, PAFAH2 FP inh 43*, TCR CD3 inh -4, pPAFAH FP inh 33* and PAFAH1B3 inh 30*.
CC(=O)Nc1cc(-c2cccnc2)cn2c(-c3cccc(C(F)(F)F)c3)cnc12 was read as TCR CD3 inh -6.
`COc1ccc(N(CC(=O)NCCSc2ccc(C)cc2)S(=O)(=O)c2ccccc2)c(OC)c1` gave PAFAH1B2 FP inh 27*, PAFAH2 FP inh -18, TCR CD3 inh 7, pPAFAH FP inh 8 and PAFAH1B3 inh 6.
C/C(=N\NC(=O)c1cccs1)c1ccc2c(c1)OCO2 was read as TCR CD3 inh -1 and pPAFAH FP inh 28*.
`O=C(COC(=O)CNC(=O)c1ccc(Cl)cc1Cl)Nc1cccc(S(=O)(=O)N2CCCC2)c1` gave PAFAH1B2 FP inh 1, PAFAH2 FP inh 4, TCR CD3 inh -7, pPAFAH FP inh 30* and PAFAH1B3 inh 4.
CC1CCCC(C)N1C(=O)c1ccccc1 (stereo not given) was read as TCR CD3 inh -3.
Screening O=C1C2C3C=CC(CO)(O3)C2C(=O)N1c1ccc(-c2ccccc2)cc1 (stereo not given) returned pPAFAH FP inh 28*.
Screening CCN(CC(=O)Nc1ccccc1C(F)(F)F)C(=O)/C=C/c1ccc(Cl)c([N+](=O)[O-])c1 returned PAFAH1B2 FP inh 2, PAFAH2 FP inh -1, TCR CD3 inh -6, pPAFAH FP inh -1 and PAFAH1B3 inh 3.
Cc1cccc(OCCNS(=O)(=O)c2ccc(Cl)cc2)c1 was read as PAFAH1B2 FP inh 24*, PAFAH2 FP inh 3, TCR CD3 inh -3, pPAFAH FP inh 6 and PAFAH1B3 inh -3.
`Nc1nc2c(ncn2[C@@H]2O[C@H](C(=O)N[C@H](Cc3ccccc3)C(=O)NC3CCCCC3)[C@@H](O)[C@H]2O)c(=O)[nH]1` gave TCR CD3 inh 0.
For COc1ccc(-c2nc3c(Cl)cc(C(F)(F)F)cn3c2Cc2ccc(C)cc2)cc1OC the results were TCR CD3 inh 4.
Screening CC(C)(C)c1ccc(S(=O)(=O)CC(O)CSc2nc3c(cc2C#N)CCCC3)cc1 (stereo not given) returned PAFAH1B2 FP inh 8, PAFAH2 FP inh 6, TCR CD3 inh 10, pPAFAH FP inh 9 and PAFAH1B3 inh 5.
Nc1c(C(=O)OCC(=O)Nc2cccc([N+](=O)[O-])c2)[nH]c(=O)[nH]c1=O was read as PAFAH1B2 FP inh 10, PAFAH2 FP inh 7, pPAFAH FP inh 25* and PAFAH1B3 inh 12.
`CCC(/C=N/NC(=O)C(N)=O)CC` gave PAFAH1B2 FP inh -8, PAFAH2 FP inh -4, TCR CD3 inh 8, pPAFAH FP inh 0 and PAFAH1B3 inh 0.
For Cc1ccccc1-c1n[nH]c(=S)n1Cc1ccccc1 the results were PAFAH1B2 FP inh 12, PAFAH2 FP inh 5, TCR CD3 inh 4, pPAFAH FP inh 5 and PAFAH1B3 inh -2.
NC(=O)c1ccc(NC(=O)COC(=O)c2ccc3c(c2)OCO3)cc1 was read as PAFAH1B2 FP inh 1, PAFAH2 FP inh 4, TCR CD3 inh -1, pPAFAH FP inh 1 and PAFAH1B3 inh -9.
`COc1ccc(N2CCN(C(=O)CCNS(=O)(=O)c3ccccc3)CC2)cc1` gave PAFAH1B2 FP inh 0, PAFAH2 FP inh 4, TCR CD3 inh 7, pPAFAH FP inh 3 and PAFAH1B3 inh -3.
For O=C1NC(=S)N/C1=C/c1cccn1-c1ccc([N+](=O)[O-])cc1 the results were PAFAH1B2 FP inh 9, PAFAH2 FP inh 1, TCR CD3 inh 1, pPAFAH FP inh 32* and PAFAH1B3 inh 5.
For O=S(=O)(c1ccc(Br)cc1)N1CCC2(CC1)OCCO2 the results were PAFAH1B2 FP inh 27*, PAFAH2 FP inh 8, TCR CD3 inh 1, pPAFAH FP inh -2 and PAFAH1B3 inh 7.
`C[C@H]1CN([C@@H](C)CO)C(=O)c2cccc(NC(=O)Nc3ccc(C(F)(F)F)cc3)c2O[C@@H]1CN(C)C(=O)Nc1ccc(F)cc1` gave PAFAH1B2 FP inh 52*, PAFAH2 FP inh -24, TCR CD3 inh 5, pPAFAH FP inh 3 and PAFAH1B3 inh -13.
`Cc1ccc(Cl)cc1NS(=O)(=O)c1ccccc1` gave PAFAH1B2 FP inh 1, PAFAH2 FP inh 5, TCR CD3 inh 2 and PAFAH1B3 inh 14.
COc1ccccc1NC(=O)COC(=O)C1CC1 was read as PAFAH1B2 FP inh 3, PAFAH2 FP inh 18, TCR CD3 inh 3, pPAFAH FP inh 5 and PAFAH1B3 inh 5.
`COc1cc(/C=C(\C#N)c2nc3ccc(C)cc3[nH]2)cc([N+](=O)[O-])c1O` gave PAFAH1B2 FP inh 33*, PAFAH2 FP inh 38*, TCR CD3 inh 5 and PAFAH1B3 inh 21.
For O=C(O)c1ccccc1O the results were PAFAH1B2 FP inh -8, PAFAH2 FP inh -2, TCR CD3 inh 3, pPAFAH FP inh -5 and PAFAH1B3 inh 6.
Screening O=C(N[C@H](Cc1ccccc1)C(=O)NCc1ccc2c(c1)OCO2)[C@H]1O[C@@H](n2ccc(=O)[nH]c2=O)[C@H](O)[C@@H]1O returned TCR CD3 inh 3.
S=C(NCc1ccc(Cl)cc1Cl)Nc1ccccc1 was read as PAFAH1B2 FP inh 6, PAFAH2 FP inh 1, TCR CD3 inh -6, pPAFAH FP inh 33* and PAFAH1B3 inh -4.
`COc1cccc(/C=C/C(=O)OCC(=O)c2ccc(C)c(C)c2)c1OC` gave PAFAH1B2 FP inh 1, PAFAH2 FP inh 21, TCR CD3 inh -6, pPAFAH FP inh 7 and PAFAH1B3 inh 0.
For CCCCNC(=O)C(CC)(ONc1ccccc1C(F)(F)F)c1ccccc1OC (stereo not given) the results were PAFAH1B2 FP inh 0, PAFAH2 FP inh 3, TCR CD3 inh 0, pPAFAH FP inh 5 and PAFAH1B3 inh 2.
`CCc1ccc2[nH]c(O)c(N=NC3=NC(=O)CS3)c2c1` gave PAFAH1B2 FP inh 34*, PAFAH2 FP inh -5, TCR CD3 inh 0, pPAFAH FP inh 24 and PAFAH1B3 inh 9.

Screening data: PubChem, The Scripps Research Institute Molecular Screening Center
